This is an account of results in PubChem BioAssay (NCATS).

The structures appear in SMILES notation. Several values for one entry are separate records, joined by “and”; a condition that tells them apart may be missing. Equal values may be shown once. A number with no mark means an inactive call. Inconclusive results are not listed. Activity calls are given as the source filed them. Unless noted, the call rests on the fitted dose curve; in most records, active means well fitted curve in the direction sought with a large enough effect; inconclusive means small, poorly fitted or top-dose-only effect, or another doubt; inactive means no such curve, though single readings can be large; an effect the other way counts as inactive or inconclusive.

A short description of test [1]: Cell Viability - Jurkat (AID 426;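 active means dose-dependent loss of cell ATP signal giving a full or clear fitted curve, ranked by lower potency value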;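 further: potency means the concentration at half of the fitted maximal effect; cells exposed to compound for 40 hours at 37 °C before ATP read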). To be noted: qHTS. The gist of the method:
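Luminescent ATP read-out (CellTiter-Glo, 20 min at room temperature) after 40 hr compound exposure at 37 °C of Jurkat E6-1 cells, 5000/well. Decreased ATP taken as cytotoxicity; AC50 from standard Hill equation.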

Test [2] is described as follows: Cellular Toxicity (caspase-3) BJ (AID 658).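 Further: cells exposed to compound for 16 hours; 0% = DMSO basal and 100% = 10 µM staurosporine.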 To be noted: BJ fibroblasts, luminescence; Potency: caspase-3 activation; series mostly up to 91.7 µM. The gist of the method:
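qHTS, BJ fibroblasts, 1000 cells/well; 5 hr preincubation, 16 hr compound, 37 °C; Caspase-Glo 3/7 reagent, 1 hr RT; luminescence. DMSO = 0%, 10 uM staurosporine = 100%. Hill-equation AC50.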

Test [3] in a line: Cellular Toxicity (caspase-3) Mesangial (AID 660).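 Further: combined caspase 3 and 7 activity read by Caspase-Glo luminescence; cells exposed to compound for 16 h before the caspase read.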 Particulars: mesangial cells, normalized: DMSO 0%, 100 µM tamoxifen 100%; series mostly up to 91.7 µM. The gist of the method: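 Luminescent Caspase-Glo 3/7 readout (aminoluciferin substrate cleavage, 20 min RT) after 16 h compound exposure at 37 °C of normal human mesangial cells. Signal increase normalized between DMSO basal and 100 uM tamoxifen; Hill-equation AC50.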

Test [4] concerns the target Vitamin D3 receptor (Homo sapiens) (UniProt P11473). The test is described as follows: qHTS assay for small molecule antagonists of vitamin D receptor signaling (AID 588541; calls by dose curve;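 further: receptor activated by calcitriol during compound treatment; on the % scale 0 is the no-effect control and ±100 the full control effect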). Particulars: HEK293T VDR-UAS-bla, beta-lactamase ratio, antagonist mode; series mostly up to 76.7 µM. The gist of the method: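 VDR-UAS-bla HEK293T cells in 2% charcoal-stripped FBS were stimulated with 1-alpha,25-dihydroxyvitamin D3 (3 nM final) plus compound for 16 h at 37 C. The beta-lactamase CCF4 readout was normalized to 50 nM agonist and DMSO, and Hill fits gave IC50.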
On the technique in general: Quantitative high-throughput screening tests each substance at several concentrations.

Test [5] has the same target. The experiment in a line: qHTS assay for small molecule agonists of vitamin D receptor signaling (AID 588543; calls by dose curve; further: potency means the concentration at half of the fitted maximal effect). Particulars: HEK293T VDR-UAS-bla, beta-lactamase ratio, 16 h; series mostly up to 76.8 µM. The gist of the method: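 Reporter cells (HEK293T, VDR-UAS-bla) were seeded in medium with 2% charcoal-stripped serum and incubated 5 h, then compounds in concentration series were added for 16 h at 37 °C. Stimulation was scaled between DMSO basal and 50 nM 1α,25-dihydroxyvitamin D3.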

Test [6] can be described thus: qHTS assay for small molecule agonists of the antioxidant response element (ARE) signaling pathway (AID 651741; active means well fitted activation curve with a large enough effect in the signal ratio; the % refers to the signal ratio; further: potency means the concentration at half of the fitted maximal effect; on activation: % of control where 0% means no effect). To be noted: HepG2 ARE-bla reporter, beta-lactamase FRET ratio, 16 h; series mostly up to 96 µM. The gist of the method:
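HepG2 ARE-bla reporter cells, 2,000/well; 5 h settle at 37 C/5% CO2; compound pin transfer (23 nL, DMSO); 16 h at 37 C; LiveBLAzer B/G FRET substrate, 2 h RT; fluorescence intensity read.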

A short description of test [7]: qHTS assay for small molecule activators of the p53 signaling pathway (AID 651743; active means well fitted activation curve with a large enough effect in the signal ratio, not every such curve was filed as active; the % refers to the signal ratio; further: potency means the concentration at half of the fitted maximal effect; on activation: % of control where 0% means no effect). Particulars: HCT-116 p53RE-bla, beta-lactamase FRET ratio, 16 h; activation: stronger effect = higher value. The gist of the method:
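Reporter: beta-lactamase driven by p53 response elements, stably integrated in HCT-116 cells. Cells seeded at 4,000/well, 5 h preincubation, compound (DMSO) 16 h at 37 C; B/G FRET substrate 2 h RT; fluorescence intensity read.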

For test [8], the target named is Tumor necrosis factor (Homo sapiens) (UniProt P01375). The test is described as follows: qHTS assay to identify small molecules that stimulate Tumor Necrosis Factor-alpha (TNF-alpha) secretion (AID 651757; active means well fitted curve in the direction sought with a large enough effect in the signal ratio; the % refers to the signal ratio; further: 0% is about no effect). Particulars: Human cells, HTRF 665/615 ratio; series mostly up to 92.2 µM. The gist of the method: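 THP-1 cells, 3000/well; compound 17 hrs, 37 C; add cryptate/XL665 anti-TNF-alpha antibody pair; 3 hr RT; TR-FRET (HTRF) read of secreted TNF-alpha. Quantitative HTS format.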

Test [9] addresses Nuclear receptor ROR-gamma (Homo sapiens) (UniProt P51449). The experiment in a line: qHTS assay for small molecule antagonists of the retinoid-related orphan receptor gamma (ROR-gamma) signaling pathway (AID 651802).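 Further: CHO cells with doxycycline-induced ROR-gamma expression; luciferase reporter luminescence driven by ROR response element; on the % scale 0 is the no-effect control and ±100 the full control effect; nearly all actives have a fitted effect of over 60% in size.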 To be noted: ROR-gamma antagonist cell reporter assay; series mostly up to 92.2 µM. The gist of the method: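 Luciferase read-out: ONE-Glo luminescence after 30 min at room temperature, following 16hr doxycycline induction at 37C, 5% CO2 of CHO cells with TET-inducible ROR and RORE-LUC reporter; decreased luminescence = reduced reporter activity.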

Test [10] in a line: qHTS assay for small molecule antagonists of the retinoid-related orphan receptor gamma (ROR-gamma) signaling pathway - cell viability counter screen (AID 720652; active means well fitted curve in the direction sought with a large enough effect in the repeat runs; an effect the other way counts as inactive or inconclusive;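 further: CHO reporter cells with doxycycline-induced ROR-gamma expression; compound exposure lasted 16 hr before ATP read; on the % scale 0 is the no-effect control and ±100 the full control effect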). Particulars: RORgamma reporter cell line viability counter screen; series mostly up to 92.2 µM. The gist of the method: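 CHO RORE-LUC/TET-ROR line, 1,000 cells/well, 37 C 5% CO2 5 hr; cpd or DMSO + doxycycline induction, 16 hr. CellTiter-Glo, 30 min RT, luminescence = ATP content.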

Test [11] in a line: qHTS assay for small molecule activators of the human pregnane X receptor (PXR) signaling pathway (AID 720659; call rule not given here; further: 0% is about no effect). To be noted: DPX-2 HepG2 CYP3A4-luciferase, 24 h; series mostly up to 92.3 µM.
A short description of test [12]: Cellular Toxicity (caspase-3) SHSY5Y (AID 657).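 Further: cells exposed to compound for 16 hours at 37 °C.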 To be noted: SH-SY5Y caspase-3 activation; series mostly up to 91.7 µM. The gist of the method:
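qHTS, SH-SY5Y, 1500 cells/well, 5 h pre-incubation 37 °C; compound 16 h 37 °C; Caspase-Glo 3/7 1 h RT; luminescence. Norm.: DMSO = 0, 10 uM staurosporine = 100%. Hill fit → AC50.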

Test [13] can be described thus: Cellular Toxicity (caspase-3) H-4-II-E (AID 663).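 Further: cells exposed to compound for 16 hr before readout.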 To be noted: H-4-II-E rat hepatoma; Potency: caspase-3 activation; series mostly up to 92.2 µM. The gist of the method:
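H-4-II-E rat hepatoma, 1500 cells/well, 5 hr settle at 37 °C; compound 16 hr, 37 °C, complete medium; Caspase-Glo 3/7, 20 min RT; luminescence. DMSO = 0%, 100 uM tamoxifen = 100%; Hill-equation AC50.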

Test [14] deals with Estrogen receptor (Homo sapiens) (UniProt P03372). The test is described as follows: qHTS assay for small molecule antagonists of estrogen receptor alpha signaling (AID 588513; active means well fitted curve in the direction sought with a large enough effect in the signal ratio, with a control signal flat, not every such curve was filed as active; the % refers to the signal ratio; further: on the % scale 0 is the no-effect control and ±100 the full control effect). To be noted: ER-alpha-UAS-bla HEK293, beta-lactamase ratio, antagonist mode; series mostly up to 76.9 µM. The gist of the method: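 Fluorescence from CCF4 substrate after 2 h at room temperature gave reporter activity; cells had been exposed to compound and 0.5nM 17-beta-estradiol for 18 h at 37 C. Hill-equation fitting yielded IC50 and maximal response.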

For test [15], the target named is Cytochrome P450 3A4 (Homo sapiens) (UniProt P08684). The experiment in a line: qHTS Assay for Inhibitors and Substrates of Cytochrome P450 3A4 (AID 884). Further: on the % scale 0 is the no-effect control and ±100 the full control effect; nearly all actives have a fitted effect of over 50% in size. To be noted: recombinant CYP3A4, Luciferin-PPXE luminescence; series mostly up to 57.1 µM. The gist of the method: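 Luminescent readout of luciferin produced by CYP3A4 (20 nM) dealkylation of Luciferin-PPXE, 25 uM (its KM). NADPH-driven reaction ran 60 min at RT after 10 min compound preincubation; data scaled to 57 uM ketoconazole as 100% inhibition.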

The target in test [16] is Peroxisome proliferator-activated receptor delta (Homo sapiens) (UniProt Q03181). The test is described as follows: qHTS assay for small molecule antagonists of peroxisome proliferator-activated receptor delta signaling (AID 588535; active means well fitted inhibition curve with a large enough effect in the signal ratio, with a control signal flat, not every such curve was filed as active; the % refers to the signal ratio). To be noted: HEK293T PPARd-UAS-bla, beta-lactamase FRET ratio, 18 h; series mostly up to 76.7 µM. The gist of the method:
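Beta-lactamase reporter read-out (405 nm excitation, 460/530 nm emission) after CCF4 loading for 2 hrs at RT. HEK293T PPAR-delta-UAS-bla cells, 2% charcoal/dextran FBS, compounds for 18 hrs at 37 C. Hill fit gave IC50 and efficacy.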

Test [17] concerns the target Peroxisome proliferator-activated receptor gamma (Homo sapiens) (UniProt P37231). The experiment in a line: qHTS assay for small molecule agonists of peroxisome proliferator-activated receptor gamma signaling (AID 588536; active means well fitted curve in the direction sought with a large enough effect in the signal ratio, with a control signal flat, not every such curve was filed as active; the % refers to the signal ratio). To be noted: HEK293 PPARg-UAS-bla, beta-lactamase ratio, 16 h, percent of rosiglitazone response, DMSO as zero; series mostly up to 76.7 µM. The gist of the method: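 Using GeneBLAzer HEK293 cells, response was quantified by CCF4 fluorescence and normalized between basal DMSO (0%) and rosiglitazone 2 uM (100%); curves yielded half-maximal stimulation concentration and efficacy.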

Test [18] is described as follows: qHTS assay for small molecule activators of the nuclear factor-kappa B (NF-kB) signaling pathway (AID 651749; active means well fitted activation curve with a large enough effect in the signal ratio; the % refers to the signal ratio; further: % of control where 0% means no effect). Particulars: NF-kB-bla ME-180 cells, beta-lactamase FRET ratio, 16 h; stronger effect = higher value. The gist of the method: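 NF-kB-bla ME-180 cells, 2,000/well; 23 nL compound or DMSO pinned; 16 hr, 37C/5% CO2; beta-lactamase FRET read-out.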
Test [19] in a line: Cell Viability - NIH 3T3 (AID 541).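 Further: cells exposed to compound for 40 hours; plate controls were DMSO alone for no effect and tamoxifen positive control for full effect; nearly all actives have a fitted effect of over 25% in size.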 Particulars: NIH 3T3 cell viability, qHTS; activity change, negative = cytotoxicity: at 92.2 µM (top of the series). The gist of the method:
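qHTS format; 40 hr compound exposure, 37 °C; CellTiter-Glo luminescence (cellular ATP) read-out after 20 min at RT. Decrease in ATP = cytotoxicity; AC50 from standard Hill fit.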

In test [20] the target is Estrogen receptor (Homo sapiens) (UniProt P03372). The experiment in a line: qHTS assay for small molecule agonists of estrogen receptor alpha signaling (AID 588514; calls by dose curve;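 further: 0% = vehicle only and 100% = reference agonist; nearly all actives have a fitted effect of over 70% in size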). To be noted: ER-alpha-UAS-bla HEK293, beta-lactamase ratio, 18 h; series mostly up to 76.8 µM. The gist of the method: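 Read-out: CCF4 fluorescence from a beta-lactamase reporter in ER-alpha-UAS-bla HEK 293 cells after 18 hrs of compound exposure at 37 C. Normalized to 20 nM 17-beta-estradiol (100%) and DMSO (0%).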

Sequence of Peroxisome proliferator-activated receptor delta (Homo sapiens) (Q03181 whole entry, looked up): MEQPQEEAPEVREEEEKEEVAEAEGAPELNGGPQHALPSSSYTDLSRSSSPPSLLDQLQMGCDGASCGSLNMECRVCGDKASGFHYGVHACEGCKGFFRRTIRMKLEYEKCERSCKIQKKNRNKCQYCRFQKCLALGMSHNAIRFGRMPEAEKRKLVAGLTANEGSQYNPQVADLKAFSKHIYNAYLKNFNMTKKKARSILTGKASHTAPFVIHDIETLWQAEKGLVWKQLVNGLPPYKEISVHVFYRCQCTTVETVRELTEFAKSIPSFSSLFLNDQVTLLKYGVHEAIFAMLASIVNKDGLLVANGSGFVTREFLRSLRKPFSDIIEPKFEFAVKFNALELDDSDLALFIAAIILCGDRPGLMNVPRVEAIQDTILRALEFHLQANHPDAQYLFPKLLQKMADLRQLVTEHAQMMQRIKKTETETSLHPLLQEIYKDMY
Sequence of Tumor necrosis factor (Homo sapiens) (P01375 whole entry, looked up): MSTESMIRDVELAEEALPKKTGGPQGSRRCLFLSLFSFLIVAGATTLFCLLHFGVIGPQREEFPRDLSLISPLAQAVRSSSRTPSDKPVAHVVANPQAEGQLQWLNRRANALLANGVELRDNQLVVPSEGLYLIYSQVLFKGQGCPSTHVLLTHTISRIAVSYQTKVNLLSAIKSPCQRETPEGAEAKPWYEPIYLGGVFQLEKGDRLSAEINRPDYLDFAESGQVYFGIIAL
Sequence of Estrogen receptor (Homo sapiens) (P03372 whole entry, looked up): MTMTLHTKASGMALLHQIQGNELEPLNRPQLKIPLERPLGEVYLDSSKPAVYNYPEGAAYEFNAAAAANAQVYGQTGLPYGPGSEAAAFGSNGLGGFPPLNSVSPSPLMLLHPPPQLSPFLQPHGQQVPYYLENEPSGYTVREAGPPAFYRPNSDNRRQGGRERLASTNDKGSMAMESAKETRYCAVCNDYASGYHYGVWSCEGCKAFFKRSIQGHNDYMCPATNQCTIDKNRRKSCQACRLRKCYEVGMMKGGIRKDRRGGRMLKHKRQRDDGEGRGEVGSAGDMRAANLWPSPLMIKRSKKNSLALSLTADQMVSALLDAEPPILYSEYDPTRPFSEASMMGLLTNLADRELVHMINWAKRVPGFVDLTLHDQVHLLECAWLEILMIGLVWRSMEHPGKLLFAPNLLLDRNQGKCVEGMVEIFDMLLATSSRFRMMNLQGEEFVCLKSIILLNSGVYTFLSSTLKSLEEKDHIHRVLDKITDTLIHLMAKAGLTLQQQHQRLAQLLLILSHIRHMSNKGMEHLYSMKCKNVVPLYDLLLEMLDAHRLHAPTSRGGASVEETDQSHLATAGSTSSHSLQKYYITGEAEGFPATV
Sequence of Peroxisome proliferator-activated receptor gamma (Homo sapiens) (P37231 whole entry, looked up): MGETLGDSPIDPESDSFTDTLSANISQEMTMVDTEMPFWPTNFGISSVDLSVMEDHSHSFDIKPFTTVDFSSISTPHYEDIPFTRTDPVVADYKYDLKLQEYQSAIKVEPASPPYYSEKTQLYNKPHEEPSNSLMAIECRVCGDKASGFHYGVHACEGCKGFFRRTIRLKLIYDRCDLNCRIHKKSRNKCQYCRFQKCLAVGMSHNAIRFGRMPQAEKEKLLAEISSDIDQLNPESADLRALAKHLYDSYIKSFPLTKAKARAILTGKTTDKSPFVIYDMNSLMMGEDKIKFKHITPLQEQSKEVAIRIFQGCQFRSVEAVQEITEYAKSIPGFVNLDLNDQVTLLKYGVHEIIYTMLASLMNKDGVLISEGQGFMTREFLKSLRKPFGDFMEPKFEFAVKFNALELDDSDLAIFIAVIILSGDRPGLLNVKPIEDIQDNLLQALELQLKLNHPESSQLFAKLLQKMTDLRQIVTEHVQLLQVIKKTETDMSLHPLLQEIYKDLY
Sequence of Nuclear receptor ROR-gamma (Homo sapiens) (P51449 whole entry, looked up): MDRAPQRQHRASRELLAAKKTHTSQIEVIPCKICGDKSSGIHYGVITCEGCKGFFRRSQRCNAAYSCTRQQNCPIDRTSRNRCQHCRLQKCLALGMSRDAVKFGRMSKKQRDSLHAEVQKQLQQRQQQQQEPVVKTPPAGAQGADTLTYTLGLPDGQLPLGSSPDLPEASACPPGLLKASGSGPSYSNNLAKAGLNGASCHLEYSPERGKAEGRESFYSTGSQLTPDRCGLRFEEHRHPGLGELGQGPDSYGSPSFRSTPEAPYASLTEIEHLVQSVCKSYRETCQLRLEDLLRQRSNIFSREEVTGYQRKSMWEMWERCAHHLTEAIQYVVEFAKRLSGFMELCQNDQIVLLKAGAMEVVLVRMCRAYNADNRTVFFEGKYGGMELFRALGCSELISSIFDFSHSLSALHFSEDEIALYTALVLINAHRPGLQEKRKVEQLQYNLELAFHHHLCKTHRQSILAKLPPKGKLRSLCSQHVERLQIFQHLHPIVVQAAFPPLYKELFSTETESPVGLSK
Sequence of Cytochrome P450 3A4 (Homo sapiens) (P08684 whole entry, looked up): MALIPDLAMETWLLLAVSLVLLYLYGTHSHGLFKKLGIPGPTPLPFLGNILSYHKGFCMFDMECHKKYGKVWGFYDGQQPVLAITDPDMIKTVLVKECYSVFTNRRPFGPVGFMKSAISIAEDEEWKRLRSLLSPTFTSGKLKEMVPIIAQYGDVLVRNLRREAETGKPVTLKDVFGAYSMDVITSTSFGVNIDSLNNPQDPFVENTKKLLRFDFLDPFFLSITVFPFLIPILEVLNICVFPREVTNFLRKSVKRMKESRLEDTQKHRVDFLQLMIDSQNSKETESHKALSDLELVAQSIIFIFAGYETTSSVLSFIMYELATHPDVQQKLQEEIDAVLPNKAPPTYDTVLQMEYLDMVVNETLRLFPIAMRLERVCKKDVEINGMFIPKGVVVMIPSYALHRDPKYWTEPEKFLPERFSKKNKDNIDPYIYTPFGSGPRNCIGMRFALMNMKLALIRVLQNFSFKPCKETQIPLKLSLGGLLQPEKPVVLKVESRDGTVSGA
Sequence of Vitamin D3 receptor (Homo sapiens) (P11473 whole entry, looked up): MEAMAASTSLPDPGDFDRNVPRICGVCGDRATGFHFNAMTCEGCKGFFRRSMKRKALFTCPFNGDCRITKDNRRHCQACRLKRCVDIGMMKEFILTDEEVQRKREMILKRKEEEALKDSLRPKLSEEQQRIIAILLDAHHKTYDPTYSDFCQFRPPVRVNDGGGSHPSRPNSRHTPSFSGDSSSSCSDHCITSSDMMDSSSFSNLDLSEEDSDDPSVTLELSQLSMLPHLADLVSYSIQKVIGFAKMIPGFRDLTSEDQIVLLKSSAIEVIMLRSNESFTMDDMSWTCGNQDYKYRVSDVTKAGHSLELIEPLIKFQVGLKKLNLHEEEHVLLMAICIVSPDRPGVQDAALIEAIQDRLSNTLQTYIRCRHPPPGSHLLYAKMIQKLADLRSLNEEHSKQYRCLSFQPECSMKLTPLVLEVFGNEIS

`CC(=O)OCc1ccc2c(c1)OCO2`: in test [1], the Potency is over 92 µM. Further, the Potency result in test [2], in test [4], in test [5], in test [6], in [8] and in test [9] was “inactive” each time. Further, the Potency result in [10] is “inactive”. Further, the result in test [3] and in test [11] was inactive. Besides, in [7], the activation is -2.61%.

For the molecule `CCN(CC)c1ccc2c(C)cc(=O)oc2c1`, the Potency was over 92 µM in test [1], 44.7 µM (active) in test [5], 37.6 µM (active) in test [6] and 39.8 µM (active) in [7]. Moreover, the Potency entry in test [12], in test [2], in test [13], in [9] and in test [10] was “inactive” throughout. Moreover, the outcome in [14] was inactive.

Take `CC(=O)OC1CC(C)OC(C)O1` (stereo not given): the values for the Potency in test [1] and in test [6] were over 92 µM and 61.1 µM (active), respectively. Also, the Potency entry in [2], in [13], in test [15], in test [8], in test [9] and in [10] was “inactive” each time. The result in [16], in test [17] and in test [11] was inactive. The activation in [18] was -0.185% and -2.01%.

Take `O=c1[nH]ncc2ccccc12`: the Potency in test [1] is over 92 µM. For the same molecule, the activity change, negative = cytotoxicity in test [19] is -142% (active). The Potency entry in test [2], in test [13], in [15], in test [20], in test [4] and in test [5] was “inactive” throughout. In addition, the Potency result in test [6], in test [8], in test [9] and in [10] was “inactive” throughout. Moreover, the call in test [3], in [14], in [17] and in test [11] was inactive. Moreover, the values for the activation in [7] and in test [18] were -2.08% and 0.114%, respectively.

Take `CCCCC(CC)COCCCN` (stereo not given): in test [1], the Potency was over 92 µM. Moreover, the activity change, negative = cytotoxicity in [19] is -23.1%. Moreover, the Potency result in test [2], in test [13], in test [20], in test [6], in test [8] and in [10] was “inactive” each time. In addition, the molecule was called inactive in [3], in test [14], in test [16] and in [11]. For the same molecule, the activation in test [7] is -2.34%.

As for `c1ccc(COCc2ccccc2)cc1`, the Potency in test [1] was over 92 µM. In addition, the activity change, negative = cytotoxicity in [19] is -5.87%. For the same molecule, the Potency entry in test [12], in test [2], in test [15], in test [20], in test [4] and in test [5] was “inactive” each time. Further, the Potency result in test [6], in test [8], in test [9] and in [10] was “inactive” each time. Also, the molecule was called inactive in test [3], in test [14] and in test [17]. Further, the activation in test [7] is -1.51%; in [18], 0.253%.

Take `O=[N+]([O-])c1ccc(F)cc1F`: the Potency in [1] was over 92 µM. Also, the result in test [3], in test [14], in test [16], in test [17] and in [11] was inactive. Besides, the Potency entry in test [13], in test [15], in test [20], in test [4], in [5] and in test [6] was “inactive” throughout. The Potency entry in test [8], in [9] and in test [10] was “inactive” each time. Also, the activation was -3.21% in [7] and 0.374% in test [18].

For `OCC(CO)(CBr)CBr`, the Potency in [1] is over 92 µM. Also, the Potency entry in test [12], in test [2], in test [15], in test [6], in [8] and in test [9] was “inactive” in each case. For the same molecule, in test [10], the Potency entry was “inactive”. In addition, the result in test [16], in test [17] and in test [11] was inactive. In [18], the activation was -1.02% and -1.55%.
